# In all, about 640,000 compounds went through this assay and about 9,300 (1.5%) were called active. For the sample, actives were picked, then their nearest neighbours and some compounds at random. Values without a mark were called inactive. No stated cut-off is given here; in the data, active means inhibition above about 32%; inactive means the rest.
# Experiment: TEAD-YAP interaction inhibition, primary screen, TEAD-YAP interaction inhibitor project, luminescence, HEK-TIYL cells (AID 1259422);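 further: 0% = median of test compound wells and 100% = reference inhibitor wells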
# Conditions: TEAD-Gal4/YAP UAS-luciferase luminescence, at 9.12 µM, active compounds read high
row,Structure (SMILES),inhibition
1,COc1cc(Nc2nc(NCc3cccnc3)c3ncn(-c4ccsc4)c3n2)cc(OC)c1OC,30.7%
2,Cc1cccc(N2CCN(C(=O)Cn3ncc4c(=O)oc5ccccc5c43)CC2)c1C,63% (active)
3,CC(=O)Nc1cccc(-c2nc3cccnc3s2)c1,-43.1%
4,CCCCSCCC(=O)O,-16.4%
5,CCN(Cc1ccccc1)S(=O)(=O)c1ccc(F)c(C(=O)Nc2ccc(C)cc2)c1,-16.5%
6,Cc1cc(C(=O)COC(=O)C2CC2)c(C)n1-c1ccc(F)cc1,39% (active)
7,Cc1cc(NCc2ccccc2)nc(N2CCN(Cc3ccc4c(c3)OCO4)CC2)n1,3.95%
8,CCCOc1ccc(/C(O)=C2/C(=O)C(=O)N(CCN3CCOCC3)C2c2ccc(F)cc2)cc1C (stereo not drawn),-9.41%
9,COc1cccc(/C=C/C(=O)NCC(=O)O)c1OC,-11.1%
10,CCOC(=O)N1CCc2c(sc(NC(=O)CCSc3ccccc3)c2C#N)C1,44.1% (active)
11,CCC(CO)Nc1ccc2ncc(-c3cccc(F)c3)n2n1 (stereo not drawn),5.85%
12,C=CCn1c(C)cc(C(=O)CC#N)c1C,-18.5%
13,c1ccc(CNc2nc(Nc3cccnc3)nc3c2ncn3-c2ccccc2)cc1,25.2%
14,CCCOCCOC(=O)c1[nH]c2c(c1C)C(=O)CC(c1ccc(OC)cc1)C2 (stereo not drawn),-2.72%
15,CC(=O)Nc1cccc(-c2csc(C)n2)c1,-2.27%
16,FC(F)(F)c1cccc(Nc2nccn3c(-c4ccc(N5CCOCC5)cc4)cnc23)c1,9.67%
17,CCC/C=N/NC(=O)c1ccc(C)cc1C,-15.2%
18,O=C(c1cn2c(n1)sc1ccccc12)N1CCCC1,37.1% (active)
19,COc1cc(Nc2cc(C(=O)NCc3nc4ccccc4[nH]3)ccn2)cc(OC)c1OC,2.93%
20,Cn1cc(-c2cc(Nc3ccc(N4CCOCC4)cn3)ncc2Cl)cn1,38.9% (active)
21,CCc1c(C(=O)N2CCN(c3cccc(Cl)c3)CC2)[nH]c(C)c1C(C)=O,52.2% (active)
22,O=C(C(Cc1ccccc1)NS(=O)(=O)c1cccs1)N1CCc2ccccc21 (stereo not drawn),7.02%
23,CCOc1ccc(C2C(C#N)=C(N)N(N(C)C)C3=C2C(=O)CC(c2ccccc2)C3)cc1 (stereo not drawn),17.9%
24,NC1=NC(=Nc2ccc(N3CCCCC3)cc2)c2ccccc21,60.5% (active)

row,Structure (SMILES),inhibition
1,C=CCn1c(=S)[nH]c2sc(-c3ccccc3)cc2c1=O,-58.7%
2,CCC(=O)N[C@@H]1c2ccccc2C2(CCN(Cc3cn[nH]c3-c3ccccc3)CC2)[C@H]1OC,-3.33%
3,CCC(C)c1ccc(OCC(=O)NCc2ccco2)cc1 (stereo not drawn),-13.8%
4,COc1ccccc1NC(CNS(=O)(=O)c1ccc(Cl)cc1)c1ccccc1 (stereo not drawn),-1.96%
5,CCOC(=O)c1ccc(CN(Cc2ccc(Br)cc2)S(=O)(=O)c2cc(Cl)cc(Cl)c2)cc1,11.6%
6,O=C1c2ccccc2C(=O)N1CCC(=O)N1c2ccccc2Sc2ccccc21,-5.51%
7,C/C(CC(=O)NC1CCCCC1)=N\NC(=O)c1ccncc1,2.69%
8,CCN1/C(=C/c2ccc3cc(C)ccc3[n+]2CC)Sc2ccc(-c3ccccc3)cc21,88.8% (active)
9,O=C(N/N=C/c1ccc([N+](=O)[O-])o1)c1cc(Cl)ccc1O,2.15%
10,O=C1CCCN1CCCNc1cc(N2CCN(c3ccccn3)CC2)ncn1,6.77%
11,CCc1ccc2oc(-c3ccc(N)cc3)nc2c1,79.6% (active)
12,CCOC(=O)C1=C(Cl)c2ccccc2NC1Cl (stereo not drawn),2.33%
13,COC(=O)/C=C1\Nc2ccccc2OC1=O,-5.86%
14,O=C(CN(c1ccc(Cl)cc1Cl)S(=O)(=O)c1ccccc1)Nc1ccc(Cl)c(Cl)c1,-0.39%
15,CCOc1ccc(NC(=O)c2ccc(F)c(S(=O)(=O)NCCc3ccccc3)c2)cc1,20.5%
16,CCCCn1c(CNC(=O)c2cccc(OC)c2)nnc1SCC(=O)Nc1sc2c(c1C(=O)OCC)CCCC2,1.81%
17,C=CCn1c(SCCC(=O)NCCc2ccccc2)nc2scc(-c3ccco3)c2c1=O,-10.1%
18,COc1ccc(OC)c(/C=N/NC(=O)COc2ccc(Br)cc2)c1,-1.77%
19,Cc1cc(NC(=O)Cc2nn(C)c(=O)c3ccccc23)ccc1Br,4.56%
20,O=C1NC(=Nc2ccc(F)cc2)S/C1=C\c1ccc(O)c(O)c1,51.2% (active)
21,OCC1CCCN1c1nc(NC2CC2)c2ncn(-c3ccccc3)c2n1 (stereo not drawn),-46.6%
22,C=CCNC(=O)C1CCCN(S(=O)(=O)c2ccc(F)cc2)C1 (stereo not drawn),1.52%
23,Cc1[nH]c2ccccc2c1/C=N/NC(=O)/C(=C/c1ccccc1O)NC(=O)c1ccccc1,83% (active)
24,Cc1ccc(S(=O)(=O)Nc2ccc3oc(C)c(C(=O)NN)c3c2)cc1,10.1%

row,Structure (SMILES),inhibition
1,CCCCCCn1c(NNC=O)nc2c1c(=O)[nH]c(=O)n2C,5.98%
2,Cc1ccc(S(=O)(=O)NC(C)Cc2cccs2)cc1 (stereo not drawn),5.37%
3,Cc1cccc(C2c3[nH]c4ccccc4c3CCN2C(=O)Cn2nc(C)nc2C)n1 (stereo not drawn),-0.52%
4,Cc1occc1C(=O)Nc1cccc(F)c1,-4.37%
5,O=C(N/N=C/c1ccc(Cl)cc1)c1ccccc1F,-4.81%
6,O=c1oc2cc(Cl)ccc2n1C(c1ccccc1)(c1ccccc1)c1ccccc1,-6.71%
7,O=C(CN1CCN(Cc2nc(-c3ccco3)cs2)CC1)NCc1ccc2c(c1)OCO2,-0.64%
8,CCOc1cccc2sc(N3CCOCC3)nc12,-1.73%
9,CSCCC(=O)Nc1nc2ccccc2[nH]1,-12.9%
10,CC(=O)O[C@@H]1C[C@H](c2ccc(F)cc2)N(C)C1=O,3.54%
11,COc1ccc(NC(=O)C2C3C=CC4(O3)C2C(=O)N(CCC(C)C)C4C(=O)NC2CCCCC2)cc1 (stereo not drawn),6.81%
12,C/C(=N\NC(=O)c1ccc(CSc2nc(C)cc(C)n2)cc1)c1ccccc1O,10.2%
13,O=C(CCSc1nc(-c2ccccc2)cs1)N1CCOCC1,-10.1%
14,CC(=O)c1c(C)oc2c1cc(NS(=O)(=O)c1cccc3cccnc13)c1ccccc12,-0.78%
15,COc1ccc(NS(=O)(=O)c2cc(NC(=O)CCCNC(N)=O)ccc2OC)cc1,5.83%
16,C=CCOC(=O)c1[nH]c2c(c1C)C(=O)CC(c1ccccc1)C2 (stereo not drawn),42.7% (active)
17,O=C(Cn1cnc2ccccc2c1=O)NCc1ccccc1,2.51%
18,COc1cccc(NC(=O)CSc2nnc(-c3ccc(F)cc3)c(-c3ccc(F)cc3)n2)c1,16.5%
19,O=C(NCCc1ccc(Cl)cc1)c1ccc2c(=O)n(CCc3ccccc3)c(=S)[nH]c2c1,6.42%
20,CC1CCN(c2cc(NCC(=O)O)c3c4c(onc24)-c2ccccc2C3=O)CC1,64% (active)
21,Nc1nc(Nc2ccc(N3CCOCC3)cc2)cc(-c2ccc3[nH]ccc3c2)n1,-4.34%
22,c1cc(-c2nc3c(c(N4CCCCC4)n2)CNCC3)ccn1,-3.63%
23,COc1ccc(Nc2nc3nonc3nc2Nc2ccc(OC)cc2OC)c(OC)c1,-7.35%
24,CSc1cccc(NC(=O)c2ncn[nH]2)c1,4.68%

row,Structure (SMILES),inhibition
1,Nc1nc2nonc2nc1Nc1ccccc1,10.4%
2,COc1ccc(/C=N/N=C2/NC(=O)CS2)c(OC)c1,-13.7%
3,CCN(CC)C(=O)CSc1nc2c(C)c(C)ccc2cc1C#N,8.08%
4,CCOc1ccc(NC(=O)/C(C#N)=C\c2ccc(O)cc2)cc1,-6.14%
5,CCOc1ccc(C(=O)CCC(=O)OCC(=O)c2ccc3c(c2)OCCO3)cc1,5.42%
6,COc1cccc(-c2nc3ccccc3c(=O)n2NC(=O)c2cccc(C)c2)c1,5.37%
7,COc1ccc(NC(=O)CSc2nc3c(sc(=S)n3-c3ccccc3F)c(=O)n2-c2ccc(F)cc2)c(OC)c1,15.7%
8,CCOC(=O)c1c(/N=C/c2cccc(OC)c2OC)sc2c1CCN(CC)C2,4.12%
9,CC(C)c1nnc(NC(=O)CCN2C(=O)C3C4C=CC(C4)C3C2=O)s1 (stereo not drawn),-6.27%
10,CC(=O)NC(c1ccccc1)c1ccc2cccnc2c1O (stereo not drawn),82.8% (active)
11,COc1cc(C(=O)Nc2ccc3nc(N4CCN(c5ncccn5)CC4)cc(C)c3c2)cc(OC)c1OC,22.2%
12,COc1ccc(NC(=O)c2ccc([N+](=O)[O-])o2)cc1OC,5.63%
13,CCOc1ccc(-c2cc(C(=O)N/N=C\c3ccccc3O)[nH]n2)cc1OC,1.39%
14,CC1CN(CC(=O)NCc2cc(-c3ccccc3)on2)Cc2ccccc2O1 (stereo not drawn),-5.63%
15,CS(=O)(=O)c1ccc2nc(NC(=O)CSc3ccccc3)sc2c1,7.95%
16,Fc1cc(-c2nc(Nc3ccc(CN4CCOCC4)cc3)ncc2F)cc(N2CCOCC2)c1,74.6% (active)
17,Cc1nc(-c2cncc(-c3ccc(F)cc3)c2)cc(=O)[nH]1,5.59%
18,COc1ccc(OC)c(NC(=O)CN2CCC(n3c(C)nc4cc(F)ccc43)CC2)c1,-30.9%
19,COc1ccc(-c2ccc(C(=O)NC3CC3)s2)cn1,40.7% (active)
20,NC1=NC(=O)/C(=C\c2ccc3ncccc3c2)S1,52.6% (active)
21,COc1ccc(-c2cc(NC3CC3)nc(N)n2)cn1,-43.5%
